Among all 72,000 compounds or so, about 710 (0.99%) were called active. Another 7% or so got no clear call; they are omitted. What follows is part of a selection rich in actives, with near analogues and random picks from the rest. Unmarked numbers belong to inactive results. Calls come from the whole dose curve; as a rule, active = well fitted inhibition curve with a large enough effect; inconclusive = small, poorly fitted or top-dose-only effect; inactive = no such curve, though single readings can be large or run the other way.
assay: qHTS Assay for Inhibitors of the ERK Signaling Pathway using a Homogeneous Screening Assay; settings: HEK293-V1b, vasopressin-stimulated pERK AlphaScreen; series mostly up to 57.5 µM; activity, negative = inhibition: at the top concentration; note: nearly all actives have a fitted effect of over 55% in size
Text: qHTS Assay for Inhibitors of the ERK Signaling Pathway using a Homogeneous Screening Assay; note: nearly all actives have a fitted effect of over 55% in size
NIH Chemical Genomics Center [NCGC]
NIH Molecular Libraries Screening Centers Network [MLSCN]
Assay Submitter (PI): Dr. Wei Zheng, NCGC/NIH
The Ras/extracellular-signal-regulated kinase (ERK) mitogen activated protein (MAP) kinase signaling pathway (ERK1/2 cascade) plays is a key role in transmitting signals from the cell surface to the nucleus (Nishida and Gotoh 1993; Chang and Karin, 2001). The cascade is initiated by the small G-protein Ras, which recruits Raf […], where activation occurs. Alternatively, this pathway can be activated by elevating intracellular cAMP.
Activation of the ERK pathway is essential in increased cell division and cell survival. Sustained and constitutive activation of the ERK pathway, however, has been linked to uncontrolled cell proliferation, increased cell survival, and tumor progression. Thus, the ERK has been as an attractive target for cancer chemotherapy in the past few years (Sebolt-Leopold and Herrera, 2004). Given its physiological and pathological importance, assessment of ERK phosphorylation has been broadly performed in both basic research and drug discovery. Most assays for the measurement of ERK phosphorylation use the antibody-based detection methods, such as western blot and ELISA. These assays require multiple reagent additions with cell wash steps and are not suitable for high throughout screening.
The current cell-based ERK phosphorylation assay was performed using AlphaScreen platform. AlphaScreen is a two bead-based proximity-dependent chemical energy transfer luminescent assay platform. The assay reagents (ERK SureFire(TM) kit) were supplied from TGR BioSciences (Australia). In the presence of specific antibodies, phosphorylated ERK will bring "donor" and "acceptor" beads to a proximity range (<200 nm), and subsequently lead a chemical luminescent reaction upon exciting donor beads with 680 nm laser. To exclude the assay-related false positives, we used a biotinylated rabbit IgG to perform counter-screen. The biotinylated antibody mimics the phosphorylated ERK1/2 for bringing streptavidin coated beads and protein-A coated beads to a proximity range for the AlphaScreen detection.
NCGC Assay Protocol Summary:
HEK293 cells stably expressing type-1 vasopressin receptor (V1b) were maintained in DMEM medium (Invitrogen, Carlsbad, CA) at 37C under a humidified atmosphere containing 5% CO2 and 95% air. The medium contained 10% FBS, 2 mM L-glutamine, non-essential amino acid, pyruvate and 50 U/ml penicillin and 50 ug/ml streptomycin (Invitrogen). The aliquots of frozen cells were stored at -135C and used for the compound screening. All compounds were screened as titrations from 0.6 nM to 46 uM final concentration. Vasopressin was used to stimulate the ERK phosphorylation pathway. The ERK phosphorylation in cells was determined using an AlphaScreen assay kit provided by PerkinElmer. Data were normalized to the controls for basal activity (DMSO only) and 100% activation (25 nM vasopressin). AC50 values were determined from concentration-response data modeled with the standard Hill equation.
(1) Seed 4 ul/well of resuspended frozen HEK293 cells containing 2000 cells in white 1536-well plates for overnight with 1% FBS at 37C under a humidified atmosphere containing 5% CO2 and 95% air.
(2) Add 23 nL compounds in DMSO solution. The final titration was 0.6 nM to 46 uM.
(3) Incubate at 37C for 30 min.
(4) Dispense 0.5uL vasopressin (25 nM in final)
(5) Incubate at 37C for 5 min.
(6) Dispense 0.5uL of 1:2 diluted 5x lysis buffer.
(7) Incubate at 37C for 10 min.
(8) Dispense 1.5uL of mixture of activation buffer and reaction buffer with AlphaScreen beads (streptavidin donor beads and protein-A acceptor beads, 10 ng/well for each).
(9) Incubate at room temperature for 5 hr.
(10) Detect the assay plate in an EnVision plate reader (PerkinElmer) using the AlphaScreen detection mode.
[…]
% is set by controls: 0 for no effect and ±100 for the full control effect; potency is the fitted concentration of half-maximal effect.

Compound	activity, negative = inhibition	Potency
O=C(O)c1c(Br)c(Br)c(Br)c(Br)c1C1c2ccc(O)cc2Oc2cc(O)ccc21	-24.2% [at 11.5 µM]	–
Fc1ccc(-c2nnc3sc(-c4ccc5c(c4)OCO5)nn23)cc1	6.41%	–
CC1(C)SC2c3ccccc3C(=O)N2[C@@H]1C(=O)NCc1ccco1 (stereo partly drawn)	-7.78%	–
COC1[C@H](OC(N)=O)C(O)[C@H](Oc2ccc3c(O)c(NC(=O)c4ccc(O)c(CC=C(C)C)c4)c(=O)oc3c2C)OC1(C)C (stereo partly drawn)	14.4%	–
CC/C=C/C/C=C/C/C=C/CCCCCCCC(=O)OCC	26%	–
Oc1ccc(O)c2c(O)cccc12	-3.49%	–
CO[C@H]1COC(=O)C/C=C\[C@H](C)COC(=O)[C@@H](OCc2ccccc2)/C=C\[C@@H]1C	0.999% [at 11.5 µM]	–
C=C(C)C1CC=C(CO)CC1 (stereo not drawn)	22.5%	–
Cc1noc(C)c1-c1nc(Nc2ccccc2)c2ccccc2n1	-25.9%	–
CC(=O)c1cccc(NC(=O)c2ccncc2)c1	12.2%	–
COc1ccccc1N1CCN(C[C@@H]2CN3C(=O)N(C)c4ccccc4C3=N2)CC1	-15.9%	–
CC1O[C@@H](Oc2c(-c3ccc(O)c(O)c3)oc3cc(O)cc(O)c3c2=O)C(O)C(O)C1O (stereo partly drawn)	-4.83%	–
COCCn1c(=O)c(-c2cccc(F)c2)nc2cncnc21	-9.32%	–
CCCOC(=O)C1=C(C)NC2=C(C(=O)C(C(=O)OC)C(C)C2)C1c1ccc(N(C)C)cc1 (stereo not drawn)	-12.3%	–
COC(=O)[C@@H]1C[C@H]2CC[C@H](O)C[C@H]2N1Cc1ccc(N2CCN(C)CC2)cc1	11.9%	–
CC(=O)c1ccc(-n2nnnc2SCC(=O)N2CCN(C(=O)c3ccco3)CC2)cc1	-14%	–
COc1cccc(Cn2c(=O)cnc3cncnc32)c1	-9.52%	–
CCC(C)(C)N=C(NC#N)Nc1cccnc1	-7.8%	–
Cn1nnnc1SCC(=O)N1CCN(C(c2ccccc2)c2ccccc2)CC1	2.32%	–
O=C(c1ccco1)N1CCN(c2cccc(Cl)c2)CC1	4.47%	–
COc1ccccc1NC(=O)C1=C(C)NC2=C(C(=O)CCC2)C1c1ccc(C)o1 (stereo not drawn)	–	inactive
Cc1ccc(-n2ncc3c(N4CCN(c5ccc(F)cc5)CC4)ncnc32)c(C)c1	-27.4%	–
CN(C)/C=N/c1cc(=O)n(C)c(=O)n1CC1CC1	0.0595%	–
N#CC1=C(N)Oc2cc(O)ccc2C1C1CCCCC1 (stereo not drawn)	–	25.1 µM (active)

Compound	activity, negative = inhibition	Potency
Nc1nc2nc(Cl)[nH]c2c(=O)[nH]1	19.7%	–
Clc1ccc(C=Nc2ccc3c(c2)Cc2ccccc2-3)c(Cl)c1	9.67% [at 11.5 µM]	–
COc1ccc(-c2nc3cnc(N(C)C)nc3n(Cc3cccs3)c2=O)cc1	31%	–
Oc1ccccc1CNCc1ccccc1O	19.3% [at 11.5 µM]	–
COC1C[C@@H](O[C@@H]2C(C)C(=O)OC(C)C(C)C(O)C(C)C(=O)[C@@]3(CO3)CC(C)C(OC3OC(C)CC(N(C)C)C3O)C2C)OC(C)[C@@H]1O (stereo partly drawn)	2.45%	–
N[C@H](C(=O)O)c1ccc(C(=O)O)c(O)c1	-22.7%	–
CCNc1ncc2ncc(=O)n(Cc3cccc(OC)c3)c2n1	-28.5%	–
CCCN1[C@H](C(=O)OC)C[C@@]2(O)[C@@H](O)[C@@H](O)[C@@H](O)C[C@@H]12	26.9%	–
COc1ccc(OC)c(NC(=O)CSc2nc(N)c(-c3ccccc3)c(=O)[nH]2)c1	-26.5%	–
CC(C)CO/N=C1/C[C@@H](O)[C@@H](O)[C@@H]2[C@@H]3C(=O)N(C[C@@H]4CCCO4)C(=O)[C@H]3CC[C@@H]12	8.6% [at 11.5 µM]	–
O=C(c1ccco1)N1CCN(C(=O)C2CC(c3ccc(F)cc3)=NO2)CC1 (stereo not drawn)	21.8%	–
N#C/C(=C\c1ccc(O)c(O)c1)C(N)=O	-23.1%	–
NCCCNCCCCN(CCCN)/[N+]([O-])=N/O	-1.46%	–
COC(=O)[C@@]1(Cc2ccccc2)[C@H]2c3cc(C(=O)N4CCCC4)n(Cc4ccc(C)o4)c3C[C@H]2CN1C(=O)c1ccccc1	-4.58%	–
O=C(O)CS(=O)c1ccc2c3c(cccc13)C(=O)c1ccccc1-2 (stereo not drawn)	22.7% [at 11.5 µM]	–
C[C@@H](N)[C@@H](C)Cc1ccccc1	-2.1% [at 11.5 µM]	–
Cc1ccc(/C(=C/CN2CCCC2)c2ccccn2)cc1	–	inactive
O=C(CSc1nnc(-c2cnccn2)n1Cc1ccco1)c1ccc(Cl)c(Cl)c1	-26.5%	–
Cc1cnc(CNc2cc(-c3c(C)noc3C)ncn2)cn1	1.75%	–
CO[C@H]1COC(=O)[C@@H](OCc2ccccc2)/C=C\[C@H](C)[C@@H](OC)COC(=O)[C@H](OCc2ccccc2)/C=C\[C@@H]1C	30% [at 11.5 µM]	–
COc1ccccc1N1CCN(CCN2C(=O)c3ccccc3C(C)(C)C2=O)CC1	-25.3%	–
C[C@@H]1O[C@@H](OC[C@H]2O[C@@H](Oc3c(-c4cccc(O)c4O)oc4cc(O)cc(O)c4c3=O)[C@H](O)[C@@H](O)[C@@H]2O)[C@H](O)[C@H](O)[C@H]1O	-17.5%	–
Cc1cc(/C=N/n2cnnc2)c(C)n1-c1ccc2ncccc2c1	–	15.8 µM (active)
CN(C)CCc1c[nH]c2ccc(Cn3cncn3)cc12	20.1%	–

Compound	activity, negative = inhibition	Potency
Cc1noc(C)c1-c1nccc(N2CCOCC2)n1	-10.5%	–
CC(=O)Oc1c2c(c3c(c1CC=C(C)C)O[C@@]14C(=CC5CC1C(C)(C)OC4(C/C=C(\C)C(=O)O)C5=O)C3=O)OC(C)(CCC=C(C)C)C=C2 (stereo partly drawn)	-10.8%	–
O=C(c1ccco1)N1CCN(C(=O)C2CC(c3ccc(Cl)c(Cl)c3)=NO2)CC1 (stereo not drawn)	–	20 µM (active)
CC(=O)OC1CCC2(O)CC1(C)CCC1C2CC1(C)C (stereo not drawn)	0.411%	–
Cc1ccc2nc(CC(=O)c3ccc4ccccc4c3)c(=O)[nH]c2c1	3.17% [at 11.5 µM]	–
COc1cc(-c2nn3c(-c4cccc(C)c4)nnc3s2)cc(OC)c1OC	-16.6%	–
COc1ccccc1CNc1cc(-c2ccccc2CN(C)C)ncn1	11.9%	–
O=C(NCCN1CCOCC1)c1ccc2c(c1)ncn2C1CCCC1	–	25.1 µM (active)
COC(=O)[C@@]1(Cc2ccc(F)cc2)[C@H]2c3cc(C(=O)N4CCCC4)n(Cc4ccc(OC(F)(F)F)cc4)c3C[C@H]2CN1C(=O)c1ccccc1	4.38%	–
N#Cc1cccc(-c2ccc3ncnc(NCc4cccs4)c3c2)c1	-25.3%	–
COc1ncc2nc(-c3ccc(Cl)cc3)c(=O)n(C)c2n1	-0.77%	–
CC1(C)OC(C(O)(c2ccccc2)c2ccccc2)C(C(O)(c2ccccc2)c2ccccc2)O1 (stereo not drawn)	31.6% [at 11.5 µM]	–
Cc1cc(C)cc(N)c1	7.96%	–
c1ccc(CCN2CCN=C2Cc2ccccc2)cc1	9.2% [at 11.5 µM]	–
CC(=O)OCC(=O)[C@@]1(O)CCC2C3CCC4=CC(=O)CC[C@@]4(C)[C@]3(F)C(O)C[C@]21C (stereo partly drawn)	-18%	–
Cn1c(N)c(C(=O)COC(=O)c2cc(C(F)(F)F)nc3c(C(F)(F)F)cccc23)c(=O)n(C)c1=O	-13.9%	–
COC(=O)C1C(=O)c2c([nH]c(C(=O)OCCSC)c2C)CC1C (stereo not drawn)	-19.7%	–
C=C[C@](C)(O)CCC1C(=C)CCC2[C@@](C)(CO)CCC[C@@]12C (stereo partly drawn)	-12.1%	–
Nc1ncn(C2OC(CO)C(O)C2O)c(=O)n1 (stereo not drawn)	15.1%	–
N#Cc1cc2[nH]c(=O)c(=O)[nH]c2cc1[N+](=O)[O-]	-0.943%	–
O=C(O)C1CCN(c2ncnc3ccc(-c4ccccc4C(F)(F)F)cc23)CC1	-10.5%	–
c1ccc(COc2nsnc2N2CCOCC2)cc1	–	25.1 µM (active)
O=C(Oc1cc(OC(=O)c2ccccc2)c2c(c1)OC(c1ccc(OC(=O)c3ccccc3)c(OC(=O)c3ccccc3)c1)[C@@H](OC(=O)c1ccccc1)C2)c1ccccc1 (stereo partly drawn)	0.548%	–
CCCN(C/C=C\I)[C@@H]1CCc2cccc(O)c2C1	-3.23%	–

Compound	activity, negative = inhibition	Potency
O=C(Nc1ccccc1)N[C@H]1C[C@H](C(=O)O)Nc2cc(Cl)cc(Cl)c21	-10.9%	–
O=C1c2ccccc2C(Nc2ccc3c(c2)OCCO3)N1Cc1ccco1 (stereo not drawn)	–	25.1 µM (active)
COC(=O)[C@@H]1C[C@@]2(O)[C@H](O)[C@H](O)[C@H](O)C[C@H]2N1Cc1ccc(C(C)(C)C)cc1	-2.93%	–
C/C(=C\C(=O)c1cccnc1)Nc1ccc(C)c(C)c1	-5.4%	–
O=C(O)C(O)[C@@](O)(Cc1ccc(O)cc1)C(=O)O (stereo partly drawn)	-28%	–
CCCn1c(-c2ccc(F)cc2)nc2c(NC3CCN(Cc4ccccc4)C3)nc(C)nc21 (stereo not drawn)	-14.2%	–
O=C(CN1CCN(C2CCCCC2)CC1)Nc1ccccc1N1CCCCC1	–	25.1 µM (active)
N#Cc1ccccc1-c1ccc2ncnc(NCc3cccnc3)c2c1	-12.3%	–
CCC[C@@H]1C[C@@]1(CCC)C(NC(=O)c1ccc(-c2ccccc2)cc1)c1cccc(Cl)c1 (stereo partly drawn)	–	inactive
C[C@@H]1/C=C\CC(=O)OC[C@H]2O[C@@H](C=C[C@@H]2O)[C@H](C)/C=C\CC(=O)OC[C@H]2O[C@H]1C=C[C@@H]2O	20.6% [at 11.5 µM]	–
C#CCCCCCCCCCCCCCCCC(=O)O	9.99%	–
CC(C)=CCC/C(C)=C/CO/N=C1/C[C@@H](O)[C@@H](O)[C@@H]2[C@@H]3C(=O)N(C(C)(C)C)C(=O)[C@H]3CC[C@H]12	7.53% [at 11.5 µM]	–
N#CCC(=O)NC(=O)NCC1CC1	12.1%	–
COc1ccc(-c2nn3c(-c4ccccc4)nnc3s2)cc1OC	–	7.94 µM (active)
COc1cccc(-c2nc(Nc3ccncc3)c3ccccc3n2)c1	–	15.8 µM (active)
O=c1c(-c2ccc(F)cc2)nc2cnc(N3CCOCC3)nc2n1-c1ccccc1	-29%	–
CN(CCOc1ccc(CC2SC(=O)NC2=O)cc1)c1ccccn1 (stereo not drawn)	23.1%	–
CCn1c(COc2ccc(OC)cc2)nnc1SCC(=O)Nc1cc(OC)ccc1OC	-28%	–
CCC[C@@H]1C[C@@]1(CCC)[C@@H](NC(=O)c1ccccc1)c1ccc(C(=O)OC)cc1	23.3%	–
Cc1nc2nc(SCC(=O)NCc3ccco3)nn2c(C)c1Cc1ccccc1	21.2%	–
Cc1nc2ccccc2c(=O)n1CCCn1ccnc1	-13.7%	–

— PubChem BioAssay AID995 (National Center for Advancing Translational Sciences (NCATS), 2007)
